Experimental data taken from the supplement of paper PMC11732987, “Enantioselective OTUD7B fragment discovery through chemoproteomics screening and high-throughput optimisation” (Communications Chemistry, 2025).

Assays:
Assay in all cases: log2 ratio of Biotin-Ahx-Ub-VS probe labelling (fragment/DMSO); higher = less target engagement (more negative = stronger competition), active = hit call of the paper (q ≤ 0.05, log2 ratio ≤ -1)
Details in all cases: compound concentration: 200 uM; treatment time: 3 h
USP34 = USP34 (UniProt Q70CQ2)
Sequence of USP34 (Q70CQ2 whole entry, the tested form may be a part): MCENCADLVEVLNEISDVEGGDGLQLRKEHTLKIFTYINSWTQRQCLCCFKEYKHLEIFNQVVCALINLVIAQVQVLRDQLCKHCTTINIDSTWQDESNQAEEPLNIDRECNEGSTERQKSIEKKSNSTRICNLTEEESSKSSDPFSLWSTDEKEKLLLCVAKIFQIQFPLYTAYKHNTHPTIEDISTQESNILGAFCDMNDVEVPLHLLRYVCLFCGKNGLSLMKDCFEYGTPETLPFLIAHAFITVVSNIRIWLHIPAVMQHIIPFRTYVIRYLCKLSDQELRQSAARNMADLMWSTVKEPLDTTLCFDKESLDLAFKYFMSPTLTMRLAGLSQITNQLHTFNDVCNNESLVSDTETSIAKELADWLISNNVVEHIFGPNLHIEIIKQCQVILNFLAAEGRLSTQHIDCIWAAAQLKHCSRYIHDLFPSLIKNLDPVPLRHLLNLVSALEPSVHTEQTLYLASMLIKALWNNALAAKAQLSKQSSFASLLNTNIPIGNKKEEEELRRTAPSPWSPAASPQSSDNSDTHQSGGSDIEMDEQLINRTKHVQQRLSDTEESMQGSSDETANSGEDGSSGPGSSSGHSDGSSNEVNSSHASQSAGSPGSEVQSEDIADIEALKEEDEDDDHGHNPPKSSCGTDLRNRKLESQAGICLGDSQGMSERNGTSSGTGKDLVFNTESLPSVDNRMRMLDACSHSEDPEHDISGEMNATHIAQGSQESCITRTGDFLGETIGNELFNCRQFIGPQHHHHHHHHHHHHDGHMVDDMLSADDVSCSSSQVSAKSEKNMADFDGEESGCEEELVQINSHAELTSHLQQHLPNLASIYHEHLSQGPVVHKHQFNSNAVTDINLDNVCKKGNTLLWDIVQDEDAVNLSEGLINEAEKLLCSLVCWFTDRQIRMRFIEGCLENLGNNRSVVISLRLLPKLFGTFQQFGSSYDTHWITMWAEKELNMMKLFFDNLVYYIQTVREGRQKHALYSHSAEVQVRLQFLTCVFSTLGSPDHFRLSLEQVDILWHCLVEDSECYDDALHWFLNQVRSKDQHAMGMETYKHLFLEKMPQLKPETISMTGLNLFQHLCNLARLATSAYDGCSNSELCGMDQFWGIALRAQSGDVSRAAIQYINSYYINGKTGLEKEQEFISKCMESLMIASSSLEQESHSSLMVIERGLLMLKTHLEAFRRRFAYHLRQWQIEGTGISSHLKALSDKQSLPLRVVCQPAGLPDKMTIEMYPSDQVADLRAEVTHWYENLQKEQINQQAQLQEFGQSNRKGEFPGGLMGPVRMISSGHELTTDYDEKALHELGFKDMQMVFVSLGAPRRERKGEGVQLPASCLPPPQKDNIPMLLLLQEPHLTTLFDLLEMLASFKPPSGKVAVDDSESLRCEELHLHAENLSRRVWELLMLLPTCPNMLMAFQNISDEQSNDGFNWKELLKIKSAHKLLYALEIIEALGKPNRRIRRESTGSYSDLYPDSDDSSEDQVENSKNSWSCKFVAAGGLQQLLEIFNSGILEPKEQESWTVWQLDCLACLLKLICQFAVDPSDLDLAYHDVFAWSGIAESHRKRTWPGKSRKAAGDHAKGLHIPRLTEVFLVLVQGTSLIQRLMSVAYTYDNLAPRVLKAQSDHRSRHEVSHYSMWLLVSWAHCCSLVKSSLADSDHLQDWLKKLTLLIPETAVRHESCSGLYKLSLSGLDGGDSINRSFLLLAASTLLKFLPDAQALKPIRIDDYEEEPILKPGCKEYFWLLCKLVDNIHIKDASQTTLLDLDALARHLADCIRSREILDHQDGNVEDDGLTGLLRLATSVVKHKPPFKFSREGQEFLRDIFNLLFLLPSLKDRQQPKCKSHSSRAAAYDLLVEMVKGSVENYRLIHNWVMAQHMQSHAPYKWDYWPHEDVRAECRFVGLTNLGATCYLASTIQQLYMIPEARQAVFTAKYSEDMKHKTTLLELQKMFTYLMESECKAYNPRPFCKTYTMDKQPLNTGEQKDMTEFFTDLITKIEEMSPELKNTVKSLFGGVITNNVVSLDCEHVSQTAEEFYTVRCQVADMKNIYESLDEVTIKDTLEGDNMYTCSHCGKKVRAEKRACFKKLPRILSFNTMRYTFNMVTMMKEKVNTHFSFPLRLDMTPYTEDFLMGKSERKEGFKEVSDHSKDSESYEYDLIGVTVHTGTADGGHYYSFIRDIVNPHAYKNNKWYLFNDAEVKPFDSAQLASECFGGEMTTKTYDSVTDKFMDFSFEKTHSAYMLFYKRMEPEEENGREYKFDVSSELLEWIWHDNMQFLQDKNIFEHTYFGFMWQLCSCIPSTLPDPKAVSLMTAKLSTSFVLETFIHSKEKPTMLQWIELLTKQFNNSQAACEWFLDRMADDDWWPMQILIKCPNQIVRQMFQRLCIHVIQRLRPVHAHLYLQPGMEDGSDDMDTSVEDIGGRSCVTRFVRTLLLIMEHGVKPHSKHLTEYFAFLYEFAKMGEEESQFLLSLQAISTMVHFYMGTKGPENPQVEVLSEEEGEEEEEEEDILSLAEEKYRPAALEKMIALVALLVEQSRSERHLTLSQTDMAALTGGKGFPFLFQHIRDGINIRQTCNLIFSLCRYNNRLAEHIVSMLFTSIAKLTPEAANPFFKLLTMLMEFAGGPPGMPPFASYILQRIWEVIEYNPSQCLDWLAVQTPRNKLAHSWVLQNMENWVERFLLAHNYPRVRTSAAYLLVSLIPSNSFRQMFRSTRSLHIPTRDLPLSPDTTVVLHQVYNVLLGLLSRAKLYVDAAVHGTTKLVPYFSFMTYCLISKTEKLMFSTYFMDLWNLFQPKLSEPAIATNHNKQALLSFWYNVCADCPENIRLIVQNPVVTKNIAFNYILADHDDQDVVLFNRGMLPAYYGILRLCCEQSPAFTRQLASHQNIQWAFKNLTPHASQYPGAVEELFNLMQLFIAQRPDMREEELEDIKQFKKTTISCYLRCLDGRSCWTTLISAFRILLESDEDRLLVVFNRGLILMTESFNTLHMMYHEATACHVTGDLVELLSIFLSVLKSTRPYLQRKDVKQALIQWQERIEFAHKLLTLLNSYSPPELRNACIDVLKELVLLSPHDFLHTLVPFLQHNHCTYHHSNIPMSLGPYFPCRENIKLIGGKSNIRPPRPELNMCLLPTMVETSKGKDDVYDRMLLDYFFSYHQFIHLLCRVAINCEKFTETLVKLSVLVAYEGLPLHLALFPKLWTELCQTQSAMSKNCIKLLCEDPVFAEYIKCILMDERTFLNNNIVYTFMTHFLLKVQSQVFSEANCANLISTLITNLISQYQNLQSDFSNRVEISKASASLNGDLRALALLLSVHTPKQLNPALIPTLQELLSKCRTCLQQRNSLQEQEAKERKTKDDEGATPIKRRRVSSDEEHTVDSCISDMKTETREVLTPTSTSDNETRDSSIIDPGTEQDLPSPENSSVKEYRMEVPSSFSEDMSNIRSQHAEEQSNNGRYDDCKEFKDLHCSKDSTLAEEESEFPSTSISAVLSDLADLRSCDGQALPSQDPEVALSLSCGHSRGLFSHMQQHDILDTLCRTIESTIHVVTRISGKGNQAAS
Summary of the method: (§1)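 The table lists average log2 ratios of fragment over vehicle, from an unpaired t-test on global-median-normalised Spectronaut label-free quantities. Proteins with ≥2 unique peptides were used. Samples were HEK293T lysate (495 µg) treated in triplicate with fragment at 200 µM or vehicle for 3 h, then with Biotin-Ahx-Ub-VS (0.5 µM final) for 1 h, with labelled DUBs NeutrAvidin-enriched and run by diaPASEF LC-MS/MS.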

USP36 = molecular target: T1, USP36 (UniProt Q9P275)
T1 sequence (whole entry): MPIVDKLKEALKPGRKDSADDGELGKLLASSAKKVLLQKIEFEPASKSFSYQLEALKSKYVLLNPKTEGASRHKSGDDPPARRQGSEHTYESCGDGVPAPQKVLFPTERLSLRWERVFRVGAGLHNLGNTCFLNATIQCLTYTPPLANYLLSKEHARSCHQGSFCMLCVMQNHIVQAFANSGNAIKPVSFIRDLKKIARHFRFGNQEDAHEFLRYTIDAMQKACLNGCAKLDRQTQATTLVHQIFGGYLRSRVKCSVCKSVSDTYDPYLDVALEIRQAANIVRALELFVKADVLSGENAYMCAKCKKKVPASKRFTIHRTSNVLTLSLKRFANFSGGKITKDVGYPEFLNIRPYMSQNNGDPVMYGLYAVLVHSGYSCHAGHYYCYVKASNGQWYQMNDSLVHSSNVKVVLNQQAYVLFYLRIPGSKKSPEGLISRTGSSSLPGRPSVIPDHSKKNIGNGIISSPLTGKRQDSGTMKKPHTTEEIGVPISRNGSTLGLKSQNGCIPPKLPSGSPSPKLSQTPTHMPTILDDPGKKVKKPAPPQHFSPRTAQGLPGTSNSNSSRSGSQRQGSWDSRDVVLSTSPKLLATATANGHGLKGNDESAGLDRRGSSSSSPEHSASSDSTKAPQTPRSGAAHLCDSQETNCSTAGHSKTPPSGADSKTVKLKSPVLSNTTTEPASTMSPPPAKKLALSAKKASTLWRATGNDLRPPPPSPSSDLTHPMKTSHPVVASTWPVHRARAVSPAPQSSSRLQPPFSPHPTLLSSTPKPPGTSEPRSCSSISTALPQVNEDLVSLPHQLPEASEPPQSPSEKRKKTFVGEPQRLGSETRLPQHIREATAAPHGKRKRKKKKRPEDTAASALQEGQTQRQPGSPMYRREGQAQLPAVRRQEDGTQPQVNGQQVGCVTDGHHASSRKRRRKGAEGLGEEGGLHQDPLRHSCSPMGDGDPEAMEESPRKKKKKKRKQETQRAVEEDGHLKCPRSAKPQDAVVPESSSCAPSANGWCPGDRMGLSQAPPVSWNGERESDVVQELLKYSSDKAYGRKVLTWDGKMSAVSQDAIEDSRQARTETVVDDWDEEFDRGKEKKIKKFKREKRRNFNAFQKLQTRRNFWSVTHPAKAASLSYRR
Summary of the method: as §1

USP38 = molecular target: T2, USP38 (UniProt Q8NB14)
T2 sequence (whole entry): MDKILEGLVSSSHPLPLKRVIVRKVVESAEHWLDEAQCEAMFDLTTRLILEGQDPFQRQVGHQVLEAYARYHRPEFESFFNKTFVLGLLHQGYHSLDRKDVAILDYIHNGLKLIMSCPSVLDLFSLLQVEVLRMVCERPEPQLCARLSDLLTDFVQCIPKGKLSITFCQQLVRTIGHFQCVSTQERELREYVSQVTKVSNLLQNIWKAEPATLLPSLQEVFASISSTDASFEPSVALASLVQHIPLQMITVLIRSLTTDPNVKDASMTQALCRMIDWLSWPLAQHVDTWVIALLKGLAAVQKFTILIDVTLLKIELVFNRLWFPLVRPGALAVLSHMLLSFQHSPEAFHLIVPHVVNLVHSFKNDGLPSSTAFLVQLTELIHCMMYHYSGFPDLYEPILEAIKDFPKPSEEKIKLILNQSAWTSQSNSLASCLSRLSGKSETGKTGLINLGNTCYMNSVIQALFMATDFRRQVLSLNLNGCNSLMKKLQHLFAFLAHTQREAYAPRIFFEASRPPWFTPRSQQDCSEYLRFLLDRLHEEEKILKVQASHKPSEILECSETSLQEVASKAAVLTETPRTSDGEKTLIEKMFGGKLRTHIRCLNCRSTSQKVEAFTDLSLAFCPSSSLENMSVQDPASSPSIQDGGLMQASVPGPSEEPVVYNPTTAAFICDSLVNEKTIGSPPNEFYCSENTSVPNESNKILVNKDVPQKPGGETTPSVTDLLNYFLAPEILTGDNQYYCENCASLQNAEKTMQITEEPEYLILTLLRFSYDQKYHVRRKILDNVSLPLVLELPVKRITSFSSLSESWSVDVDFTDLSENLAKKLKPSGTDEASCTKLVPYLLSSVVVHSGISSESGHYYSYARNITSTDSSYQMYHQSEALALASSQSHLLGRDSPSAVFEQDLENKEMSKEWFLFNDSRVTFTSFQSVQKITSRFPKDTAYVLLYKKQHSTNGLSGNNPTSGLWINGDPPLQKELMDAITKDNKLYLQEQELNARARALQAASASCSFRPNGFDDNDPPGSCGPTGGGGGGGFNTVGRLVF
Summary of the method: as §1

USP39 = molecular target: T3, USP39 (UniProt Q53GS9)
T3 sequence (whole entry): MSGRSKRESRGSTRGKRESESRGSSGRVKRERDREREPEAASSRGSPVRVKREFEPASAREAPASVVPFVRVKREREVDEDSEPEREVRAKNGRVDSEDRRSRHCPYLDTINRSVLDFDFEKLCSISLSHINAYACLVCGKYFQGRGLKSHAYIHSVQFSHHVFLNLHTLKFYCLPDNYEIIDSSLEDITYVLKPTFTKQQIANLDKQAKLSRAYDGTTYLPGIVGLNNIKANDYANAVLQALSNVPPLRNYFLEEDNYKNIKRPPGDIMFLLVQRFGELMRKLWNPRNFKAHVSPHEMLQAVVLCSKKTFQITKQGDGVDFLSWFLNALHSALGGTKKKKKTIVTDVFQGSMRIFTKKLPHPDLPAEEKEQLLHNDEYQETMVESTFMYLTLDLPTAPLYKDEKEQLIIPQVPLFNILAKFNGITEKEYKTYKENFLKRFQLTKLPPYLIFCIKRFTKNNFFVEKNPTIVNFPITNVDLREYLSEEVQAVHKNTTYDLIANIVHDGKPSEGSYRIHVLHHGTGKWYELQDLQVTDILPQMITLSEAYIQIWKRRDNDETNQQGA
Summary of the method: as §1

USP4 = molecular target: T4, USP4 (UniProt Q13107)
T4 sequence (whole entry): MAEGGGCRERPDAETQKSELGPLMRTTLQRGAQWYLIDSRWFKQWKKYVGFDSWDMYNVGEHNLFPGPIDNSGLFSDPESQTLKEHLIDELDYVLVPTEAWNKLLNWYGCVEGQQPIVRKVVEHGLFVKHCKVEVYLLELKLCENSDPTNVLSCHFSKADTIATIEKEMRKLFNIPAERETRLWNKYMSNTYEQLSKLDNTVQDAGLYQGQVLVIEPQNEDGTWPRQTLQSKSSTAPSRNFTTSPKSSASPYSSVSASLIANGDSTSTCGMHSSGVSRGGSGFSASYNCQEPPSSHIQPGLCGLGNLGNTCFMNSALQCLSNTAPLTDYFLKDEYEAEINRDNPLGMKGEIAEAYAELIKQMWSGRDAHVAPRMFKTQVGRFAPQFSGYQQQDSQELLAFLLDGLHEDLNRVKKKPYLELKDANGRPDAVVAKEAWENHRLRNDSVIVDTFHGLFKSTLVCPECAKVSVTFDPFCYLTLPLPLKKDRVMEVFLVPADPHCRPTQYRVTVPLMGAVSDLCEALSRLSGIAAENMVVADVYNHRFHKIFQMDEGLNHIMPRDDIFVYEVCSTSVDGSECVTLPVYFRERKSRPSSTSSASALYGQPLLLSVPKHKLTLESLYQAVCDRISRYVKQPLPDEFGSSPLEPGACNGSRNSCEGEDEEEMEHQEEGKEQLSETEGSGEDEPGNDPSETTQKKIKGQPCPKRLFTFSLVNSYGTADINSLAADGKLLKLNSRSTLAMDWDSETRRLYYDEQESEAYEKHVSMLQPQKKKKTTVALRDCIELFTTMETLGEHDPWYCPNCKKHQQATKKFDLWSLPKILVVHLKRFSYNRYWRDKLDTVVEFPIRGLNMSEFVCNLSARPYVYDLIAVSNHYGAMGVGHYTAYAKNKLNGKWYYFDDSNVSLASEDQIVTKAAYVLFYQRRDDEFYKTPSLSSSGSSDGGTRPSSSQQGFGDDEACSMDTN
Summary of the method: as §1

Measured: log2 ratio of Biotin-Ahx-Ub-VS probe labelling

CC(NC(=O)CCl)c1cc2n(n1)CCCC2.Cl (stereo not given)
inactive: USP34 -0.00259 | USP36 0.028 | USP38 -0.215 | USP39 -0.149 | USP4 -0.121
